Compound activity (PubChem BioAssay)
JMJD2A Tudor – blocks the human JMJD2A Tudor domain. O75164. Potency, µM (doses to about 114 µM), usual class: inhibitors. AID 504339. 4.4% of 390,000 active. AlphaScreen JMJD2A-Tudor / H3K4me3 peptide binding; further: nearly all actives have a fitted effect of over 50% in size
HP1b binding inh – inhibitors of HP1-beta chromodomain binding to methylated histone tails; P83916; AlphaScreen HP1-beta / biotin-H3K9me3 peptide binding; Potency, µM (titrated, usually from 114 µM), most hits filed as inhibitors; 0.56% of 390,000 active; further: nearly all actives have a fitted effect of over 70% in size
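Compound inhibition of the preformed complex between 50 nM HP1-beta and 50 nM biotinylated H3K9me3 peptide was read by AlphaScreen. Buffer was PBS pH 7.4 with 0.01% Tween-20. Incubations ran 30 min at room temperature, with 10 ug/mL donor/acceptor beads.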
PI5P4Ka inh – blocks human PI5P4K alpha kinase activity; max response, %; PI5P4Kalpha enzyme, ADP-Glo luminescence, 60 min; active compounds read low; 1.2% of 330,000 active; P48426; active means max response of -50% or lower; inconclusive means between -30% and -50%; inactive means -30% or higher; further: value at the top dose of about 77 µM
Target sequence (P48426 whole entry, looked up): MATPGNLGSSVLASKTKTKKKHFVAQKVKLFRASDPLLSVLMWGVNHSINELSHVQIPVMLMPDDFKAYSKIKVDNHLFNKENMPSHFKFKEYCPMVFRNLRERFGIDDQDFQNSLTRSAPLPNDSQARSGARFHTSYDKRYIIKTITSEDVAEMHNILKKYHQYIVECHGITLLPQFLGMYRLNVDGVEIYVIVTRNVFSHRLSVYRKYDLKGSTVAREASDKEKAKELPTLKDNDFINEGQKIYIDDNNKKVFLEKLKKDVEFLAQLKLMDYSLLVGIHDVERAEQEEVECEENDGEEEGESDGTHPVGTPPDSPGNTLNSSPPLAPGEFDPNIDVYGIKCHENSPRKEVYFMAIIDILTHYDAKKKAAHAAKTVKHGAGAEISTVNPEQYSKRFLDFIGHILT
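Compounds were pin-transferred onto PI5P4Kalpha and substrate in HEPES pH 7.4 buffer with EGTA, CHAPS and 5% DMSO. ATP (5 microM final) started the reaction, which ran 60 minutes at room temperature before ADP-Glo detection.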
G9a inh – blocks human histone lysine methyltransferase G9a. Q96KQ7. AID 504332. 8.8% of 350,000 active. G9a H3K9 monomethylation, AlphaScreen, 2 h. Potency, µM (doses to about 102 µM), actives largely listed as inhibitors; further: nearly all actives have a fitted effect of over 75% in size
Target sequence (Q96KQ7 913-1193 limits assumed): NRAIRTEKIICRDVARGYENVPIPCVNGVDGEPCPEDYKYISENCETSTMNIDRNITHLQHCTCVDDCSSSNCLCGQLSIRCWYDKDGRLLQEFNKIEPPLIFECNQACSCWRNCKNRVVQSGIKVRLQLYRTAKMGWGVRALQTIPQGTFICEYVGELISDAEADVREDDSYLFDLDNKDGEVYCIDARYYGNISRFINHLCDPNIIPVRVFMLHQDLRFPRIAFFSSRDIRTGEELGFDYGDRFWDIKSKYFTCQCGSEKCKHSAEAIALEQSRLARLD
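Step 1: enzyme (final 20 nM) with compound, 15 min RT. Step 2: substrate peptide 500 nM and SAM 20 uM, 2 h RT. Step 3: anti-H3K9me1 antibody and AlphaScreen beads, 10 min, then plate read.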
PLK1 PBD inh – PLK1 (human) polo-box domain binding inhibition; Plk1 PBD binding of FITC phosphopeptide, fluorescence polarization; Potency, µM, hits mostly inhibitors; 2.8% of 360,000 active; further: series mostly up to about 57 µM; nearly all actives have a fitted effect of over 65% in size
BAZ2B block – inhibitors of human BAZ2B bromodomain; AlphaScreen BAZ2B-H3K14Ac peptide displacement; AID 504333; 4.4% of 360,000 active; Potency, µM (titrated, usually from 114 µM), usual class: inhibitors; Q9UIF8; further: nearly all actives have a fitted effect of over 60% in size
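AlphaScreen displacement: compounds (up to 110uM) incubated 30 min at room temperature with a preformed 50 nM BAZ2B/50 nM biotinylated H3K14Ac peptide complex in PBS pH 7.4 with Tween-20. Donor and acceptor beads at 10 ug/mL final added, 20 min light-protected before reading.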
A number is an active result; . = inactive; ? = inconclusive; / = not tested or not shown; ! = not active in a repeat; [ ] = remark or other dose. A selection: hits, their analogues and other compounds. The true share with any hit is near 12%. Unless noted, the call rests on the fitted dose curve; in most records, active means well fitted curve in the direction sought with a large enough effect; inconclusive means small, poorly fitted or top-dose-only effect, or another doubt; inactive means no such curve, though single readings can be large; an effect the other way counts as inactive or inconclusive.

SMILES	JMJD2A Tudor	HP1b binding inh	PI5P4Ka inh	G9a inh	PLK1 PBD inh	BAZ2B block
COC(=O)/C=C1/S/C(=N/N=C/c2ccco2)NC1=O	.	.	.	/	.	.
COc1ccc(NC(=O)c2noc3c2CSc2ccccc2-3)cc1Cl	.	.	/	.	/	.
O=[N+]([O-])c1ccc2ncnc(N3CCN(Cc4ccc5c(c4)OCO5)CC3)c2c1	?	.	.	/	.	39.8µM
COc1ccccc1NC(=O)Nc1ccccc1Br	.	.	.	.	12µM	.
COc1ccc(CCNC(=O)C(=O)NCC2OCCN2S(=O)(=O)c2ccc(Cl)cc2)cc1OC (centres undefined)	.	.	.	.	.	.
N#Cc1ccccc1Sc1ccccc1C(=O)Nc1ccc2ccccc2c1	.	.	.	.	.	.
CN(CC(=O)Nc1ccc(N2CCOCC2)cc1)C(=O)CSc1ccc(F)cc1	?	.	.	13µM	.	.
CC[n+]1c(/C=C/Nc2ccccc2)oc2ccc(OC)cc21	.	.	.	?	.	.
CCC(c1nnnn1Cc1cccs1)N1CCN(C2CCCC2)CC1 (centres undefined)	.	.	.	.[12.7 µM]	.	.
N#Cc1c(Nc2cccc(F)c2)sc2c(O)cc(=O)[nH]c12	.	.	-76	?	.	?
CN(C)C(=O)CSc1nc(-c2ccccc2)c(-c2ccccc2)o1	.[11.4 µM]	?	.	12.6µM	.	?
Cc1cccc(N2CCN(Cc3nnc(-c4cccc(Br)c4)o3)CC2)c1C	.	.	/	.	/	.
COc1ccccc1N1CCN(C(=O)CCc2c(C)nn(-c3ccc(N4CCCC4)nn3)c2C)CC1	.	.	/	.	/	.
O=C(O)Cn1nc(N2CCN(c3ccccc3)CC2)ccc1=O	.	.	/	.	/	/
COc1ccccc1NC(=O)Cn1nc(-c2ccc(Cl)cc2)c2ccccc2c1=O	.	.	.	10µM	.	.
CC1=NN(c2ccc(Cl)cc2)C(=O)C1C(c1cccc(O)c1)c1c(C)[nH]n(-c2ccc(Cl)cc2)c1=O (centres undefined)	56.2µM	?	.	?	5.32µM	44.7µM
CNc1cccc2c1C(=O)c1ccccc1C2=O	2.82µM	8.91µM	.	8.91µM	.	3.16µM
O=c1c(/C=N/OCc2ccc(Cl)cc2Cl)c[nH]n1-c1cccc(Cl)n1	.	.	.	.	.	.
O=C(O)COc1ccc(/C=C/c2nc3ccc([N+](=O)[O-])cc3s2)cc1	.[11.4 µM]	.	?	.	24µM	.
C=CCNC(=S)NC(=O)c1csc([N+](=O)[O-])c1	.	.	.	25µM	.	.
Cc1c(Br)c(=O)oc2c(Br)c(O)c(O)cc12	45µM	.	-63	28µM	.	?
CC1(C)OC(=O)C2(Cc3cc([N+](=O)[O-])ccc3N3CCCCCC32)C(=O)O1 (centres undefined)	.	.	/	/	/	/
COc1ncc2nc(-c3ccc(F)cc3)c(=O)n(-c3ccccc3)c2n1	/	/	/	.[0.501 µM]	/	/
COc1cc(NC(=O)c2cc([N+](=O)[O-])ccc2N2CCOCC2)ccc1NC(=O)c1ccco1	.	.	.	/	.	70.8µM
COc1cccc2sc(N(Cc3cccnc3)C(=O)C3COc4ccccc4O3)nc12 (centres undefined)	.	.	/	.	/	.
SMILES	JMJD2A Tudor	HP1b binding inh	PI5P4Ka inh	G9a inh	PLK1 PBD inh	BAZ2B block
O=C1Nc2ccc(Br)cc2/C1=N\N=C\C1=C(N2CCOCC2)C(=C/c2ccccc2)/CC1	3.2µM	5µM	.	/	.	/
COc1ccc(Oc2ncc3nc(-c4cn(C)c5ccccc45)c(=O)n(CCC#N)c3n2)cc1	/	/	/	.[12.7 µM]	/	/
O=C(CSc1ccc(Cl)cc1)N1CCCC1	?	.	.	.	23.8µM	.
O=C(Cn1cc2c(n1)CCCCC2)Nc1ccccc1Cl	.	.	.	.	.	.
N#Cc1cnn(-c2ccc(F)cc2)c1N	.	.	-52	/	.	.
CS(=O)(=O)c1ccc(C(=O)OCC#CCSc2nnc(-c3cccc4ccccc34)o2)cc1	.	/	/	/	/	/
Cc1nc(NC(=O)c2ccccc2)sc1-c1csc(NCc2ccccc2)n1	?	.	.	39.8µM	.	?
COCCNC(=S)N(CCc1c(C)[nH]c2ccc(C)cc12)Cc1ccco1	?	.	.	44.7µM	.	35.5µM
CCS(=O)(=O)c1ccc(N)cc1	.	.	.	3.98µM	.	.
CCN1CCN(CC(O)COC(c2ccccc2)c2ccccc2C)CC1 (centres undefined)	5.6µM	?	.	3.2µM	.	22µM
COc1ccc2c(c1)CCc1sc(NC(=O)c3ccco3)nc1-2	.	.	.	39.8µM	?	.
CN(C)Cc1cn(CC[C@@H]2CC[C@@H](NC(=O)Nc3ccccc3F)[C@@H](CO)O2)nn1	/	/	.	/	.	/
Cc1nnc(C)c2c(C)n(C(C)c3ccccc3)c(C)c12 (centres undefined)	?	.	.	.	.	.
Cc1ccc(/C=C2/NC(=O)N(Cc3ccccc3)C2=O)s1	.	.	/	?	.	?
CCC(Sc1nc(-c2ccccc2)c(-c2ccccc2)[nH]1)C(=O)O (centres undefined)	.	.	.	50.1µM	.	.
Cc1ccc(S(=O)(=O)NN2C(=O)c3ccccc3NC2c2ccccc2F)cc1 (centres undefined)	.	.	.	.	.	50µM
CCC1C(=O)CC2CCN3C(=O)CCC1C23 (centres undefined)	.	.	/	/	/	/
COc1ccc(NC(=O)C(=O)NCC(c2cccnc2)N2CCc3ccccc3C2)cc1 (centres undefined)	40µM	?	/	14µM	/	10µM
COc1ccc(Nc2nc(-c3c(C)nc4ncccn34)cs2)cc1	?	.	.	17.8µM	.	?
CCOC(=O)C(=O)CC(=O)c1ccc2c(c1)OCCO2	.	.	.	20µM	.	50µM
O=C(Cc1c(F)cccc1Cl)OCN1C(=O)c2ccccc2C1=O	.	.	.	.	.	.
COc1ccc(CC(=O)Nc2ccc3c(c2)OC2(CCCC2)O3)c(OC)c1	/	/	.	/	.	/
COc1ccc(S(=O)(=O)N2CCC(Cc3ccccc3)CC2)cc1NC(C)=O	.	.	.	/	.	.
CCC(O)c1nc2ccccc2n1CCOc1cc(C)cc(C)c1 (centres undefined)	.	.	/	?	/	.
Cc1cccc(-c2n[nH]c(=S)n2/N=C/c2ccco2)c1	7.9µM	.	.	/	.	.
O=C(O)CP(=O)(O)O	?	.	.	13µM!	.	?
CC1CCCN(c2ccc(C(=O)Nc3cccnc3)cc2[N+](=O)[O-])C1 (centres undefined)	.	.	.	50µM	.	?
COc1ccc(C2CC(=O)N3CN(C4CCCCC4)CSC3=C2C#N)cc1 (centres undefined)	7.1µM	?	/	1.8µM	/	/
